Whole data set: some 33,000 sequences, median “E-score (-0.5 to 0.5)” near -0.017, cut for the highest 2% near 0.3. The list comes from a sample in which the highest values are over-represented; it also holds similar and randomly drawn sequences.
molecular target: T1, Sut1 (UniProt P53032); assay: PBM E-score (8-mer binding enrichment) (E-score (-0.5 to 0.5)); higher = stronger / more preferred TF binding; conditions: protein concentration: 200 nM; construct: GST-full length
T1 sequence: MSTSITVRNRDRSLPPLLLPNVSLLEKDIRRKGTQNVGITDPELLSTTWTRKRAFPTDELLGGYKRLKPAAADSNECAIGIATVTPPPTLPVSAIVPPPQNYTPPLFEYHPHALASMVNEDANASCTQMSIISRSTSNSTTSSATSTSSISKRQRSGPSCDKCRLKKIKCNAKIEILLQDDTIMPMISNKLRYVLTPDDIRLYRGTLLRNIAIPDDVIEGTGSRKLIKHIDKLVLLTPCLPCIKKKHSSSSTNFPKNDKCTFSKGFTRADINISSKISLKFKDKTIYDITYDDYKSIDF
How it was run: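 Each ungapped eight-base word and its reverse complement, pooled, received an E-score from the Universal PBM Analysis Suite. Underlying scans, normalised with masliner, recorded fluorescent anti-GST bound to GST-tagged yeast transcription factors. These were applied at about 100-200 nM to universal all-10-mer Agilent arrays double-stranded by primer extension.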

Sequence	PBM E-score
CACTATCA	-0.0232
CGCCGTTC	-0.157
AAGCTCCC	-0.156
GAACCGTA	-0.234
GCCCCGGA	0.29
ACACGGAT	0.0295
GCCGGACC	0.198
AGGAGTAA	0.0575
AGATCATA	0.155
GCCGAACA	0.126
ATGGAGTA	0.179
GGCTGGAC	-0.278
CCCGAGGA	-0.118
AAACCGGA	0.309
TCACGGAA	0.238
CATAGGGA	-0.0219
TACGGAAA	0.278
GCATATCC	-0.196
AAAACTGG	0.149
TACCCCGA	0.324
CGTAATGC	0.0921
CATAACAA	0.179
AATGGCAA	0.0477
ACCCCGAG	0.382
CCAAGGGG	-0.143

Sequence	PBM E-score
CAGTTGGC	-0.162
GCACCGGA	0.338
CTCTGAGA	-0.0987
ATATCCAA	0.158
TGTCAGAA	-0.0161
ATTTCAGC	0.137
GGAACCTA	-0.00606
AAAAATTC	0.235
CTAATTTC	0.299
AATATAAA	0.315
ACGCTGTA	-0.0391
GATTTCAA	0.147
CACAGTAC	-0.0582
GGAGTCTA	0.182
GGTTATGA	-0.00868
CACTTTGC	0.0519
CATTCTCC	0.118
CACCGATA	0.04
AATTGAAC	0.0105
TACTATAA	0.306
AGGGGTTC	-0.181
ATTGTCCC	-0.108
ACCGGACG	0.114
CGGAGCCG	0.338
ACAGTCCA	0.0821

Sequence	PBM E-score
GGGAGTGA	-0.0284
AGCTCTAC	-0.325
GGTCCAAA	-0.168
ACCCTGGG	-0.279
ACTCGGAT	0.0613
CCCGGACC	0.339
AAATTATT	0.328
GAAACTCC	0.345
CAATTTCA	0.00344
CCCCATAA	-0.104
AGCCGGTG	0.00841
TATCTCGA	0.108
CGAACTCA	-0.0187
ATTCATGA	-0.0184
ATTCTATA	0.16
ACCGGCAA	-0.198
CGAGTTTA	0.0867
TTATTAAA	0.273
ATCATACA	0.314
TACTCTCA	0.0648
AGTCCGAA	0.49
CAATTATA	0.164
GATTAAAC	0.114
CGCGCCTC	0.0917
AGCCCGGC	0.00111

Sequence	PBM E-score
AGCCCGGA	0.341
CAAGTCAC	-0.0175
GATTTGAA	0.142
CCCCCGGA	0.0624
AAGTCGGA	0.226
GCACCGGC	-0.0791
ACATACTG	0.0299
TGGACTAA	-0.104
CGGAGACG	0.204
CAAAATTC	0.308
GAACCAGA	-0.185
AGGGGCCG	-0.272
CGCCGGGA	-0.203
CCCTGGTA	-0.336
ACTATGGG	-0.155
AATATATT	0.31
ATGAGACA	-0.0116
ATTTAACC	0.154
ATTGTATG	0.175
CCGGAGCA	0.307
CAGGAGTA	-0.157
ATACGGAC	0.374
ATCCGTGC	0.0778
CTATAACA	0.0773
GAATCGGC	0.0753

Sequence	PBM E-score
GAAAAATA	0.306
ACATCGGT	-0.034
GTTATATA	0.286
ACCTTTGG	-0.287
GGGCGTGA	-0.182
AACCGAAT	0.099
GAAAAACA	0.125
ATTGTATA	0.311
ACAGATAT	0.0244
ACTGGAAT	0.0551
GCTAGGGA	-0.308
AGGCTGAC	-0.245
CTTACTCA	-0.0535
GGCGATGA	-0.143
CTCCGACA	0.375
AGTCCGTC	0.424
GCAACGGA	0.306
ACCGAAGA	0.222
CTAACTGA	0.0767
TTACGTAA	-0.0108
ACACAACA	0.128
ACCGGATA	0.0607
ACCCCGGC	0.183
TCCCCGGA	0.364
AATAATAT	0.346

Sequence	PBM E-score
AAATTTAA	0.318
CGTCCGCC	-0.124
AAATAAGT	0.109
CATCTGAC	-0.163
TCAGGACA	-0.0448
CCGGGAGC	-0.0765
ATTGCGAC	0.0862
GTTCCGGA	0.342
ATACAAAT	0.312
CCGGAACG	0.202
TATATTGA	0.332
CTCCTCCA	-0.147
CGACGGGC	-0.197
TATGCTGA	0.175
GCGACCGC	-0.23
TCCATAGA	0.00973
CTCATCCA	-0.124
CGAGTCCA	-0.139
GCAGCAGA	-0.175
CTAGGCCA	-0.145
ACAGTCCG	0.312
GAATATTA	0.255
AGAGTCCG	0.449
TCCGAGGA	0.34
GTTAAAGA	0.0511

Sequence	PBM E-score
TGATTTAA	0.3
CACCGGTC	-0.223
ATATACTA	0.305
CGGACATA	0.433
CAGTATAG	0.0135
CACTCGGA	0.266
ACCTCCGT	0.165
ATATAAAA	0.205
AAAACTAG	0.0495
CTTTCGGA	0.395
CACTCCAA	0.0306
TCGTTCCA	-0.0676
ACATCGGC	-0.0386
ATTCGTAC	0.154
ACATTTAC	0.168
GACCGGGA	-0.0471
AACCCGAG	0.0811
ATCCGCAG	0.0529
ATTAAATA	0.315
AGGAATAC	-3e-05
AAGAAATG	0.144
GCCTTGCC	-0.155
